Only some compounds are listed: those with a hit (about 3% of all), similar ones and a draw of the others.
SENP8 block-1: SENP8 protease inhibitors, primary screen, biochemical, luminescence; purified SENP8, Z-RLRGG-aminoluciferin cleavage; inhibition, % at 10 µM; Sentrin-specific protease 8 (Homo sapiens), Q96LD8; actives 1.2% (n = 330,000); AID 2540, 2010; in the data active means inhibition above about 50%
PPC-1+TRAIL kill: compounds killing PPC-1 cancer cells with TRAIL present, primary screen, TRAIL potentiator project, ATPLite luminescence, uHTS. PPC-1 cells + TRAIL, ATPLite viability luminescence. actives 0.41% (n = 220,000). AID 1443, 2008. cell killing (% activity), % at 4 µM or 5 µM;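 active means cell killing above 50% in the first pass at 4 µM, then a duplicate retest at 5 µM averaging 50% or more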;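 further: plate controls were cells with TRAIL plus DMSO for no effect and medium-only wells lacking cells for full effect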
SENP6 inh: SENP6 protease inhibitors, primary screen, biochemical, luminescence, uHTS. AID 2599, 2010. inhibition, % at 10 µM. Sentrin-specific protease 6 (Homo sapiens), Q9GZR1. Recombinant SENP6 catalytic domain, aminoluciferin luminescence. actives 1.8% (n = 330,000);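 active means inhibition above about 50% at the single tested dose, limit read from the data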;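 further: plate controls were DMSO wells with enzyme for no effect and DMSO wells lacking enzyme for full effect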
Target sequence (Q9GZR1 628-1112 limits assumed): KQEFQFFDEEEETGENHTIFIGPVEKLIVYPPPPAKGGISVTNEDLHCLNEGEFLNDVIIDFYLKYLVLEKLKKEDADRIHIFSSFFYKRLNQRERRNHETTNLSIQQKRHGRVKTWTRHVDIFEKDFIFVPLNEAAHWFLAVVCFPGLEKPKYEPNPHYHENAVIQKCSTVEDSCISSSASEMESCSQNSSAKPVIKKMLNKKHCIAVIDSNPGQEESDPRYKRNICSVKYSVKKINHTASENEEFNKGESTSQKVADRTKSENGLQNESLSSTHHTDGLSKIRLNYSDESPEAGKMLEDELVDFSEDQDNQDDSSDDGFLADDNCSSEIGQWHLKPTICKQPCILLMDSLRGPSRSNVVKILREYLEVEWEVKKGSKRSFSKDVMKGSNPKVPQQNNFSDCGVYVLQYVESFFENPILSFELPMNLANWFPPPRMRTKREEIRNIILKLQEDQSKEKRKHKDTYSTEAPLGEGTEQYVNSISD
SENP7 block: SENP7 protease inhibitors, primary screen, biochemical, luminescence, uHTS. recombinant SENP7, Z-RLRGG-aminoluciferin luminescence, 40 min. inhibition, % at 5 µM. actives 1.5% (n = 330,000). AID 434973, 2010;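 active means inhibition above about 50% at the single test dose, limit read from the data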;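 further: plate controls were DMSO with enzyme for no effect and no enzyme buffer wells for full effect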
SENP8 block-2: human SENP8 protease inhibitors, primary screen, biochemical, fluorescence, Nedd8 protein substrate, uHTS; recombinant SENP8; AID 602440, 2012; Sentrin-specific protease 8 (Homo sapiens), Q96LD8; inhibition, % at 20 µM; actives 0.64% (n = 360,000); in the data active means inhibition mostly above about 40%, no sharp cut-off; inactive means mostly below about 27%
TRAIL sens C8: viability loss with TRAIL in NB7+C8 cells, primary screen, TRAIL sensitizer project, cell-based, ATPlite luminescence. inhibition (viability loss, TRAIL sensitization), % at 10 µM. actives 1% (n = 360,000). AID 624354, 2012;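 active means compounds causing at least 50% loss of cell viability in the single-dose screen, relative to plate controls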
The depositor's hits bear a star; · = not tested or not shown.

SMILES | SENP8 block-1 | PPC-1+TRAIL kill | SENP6 inh | SENP7 block | SENP8 block-2 | TRAIL sens C8
C=C1C(=O)O[C@@H]2C[C@@H](C)[C@@H]3C=CC(=O)[C@@]3(C)[C@@H](OC(=O)CC(=O)O[C@H]3[C@@H]4C(=C)C(=O)O[C@@H]4C[C@@H](C)[C@@H]4C=CC(=O)[C@]43C)[C@H]12 | 12.5 | -17.2 | 7.5 | -2.0 | 1.0 | 94.5*
COc1cc2[nH]c(=O)n(-c3ccccc3)c(=O)c2cc1OC | -1.4 | 4.8 | -3.3 | -4.3 | -320.2 | -5.6
CCCC(=O)NC1=C(N2CC2)C(=O)C(NC(=O)CCC)=C(N2CC2)C1=O | · | · | · | · | 66.0* | 5.8
CN(C)C(=O)Oc1noc2cc(Cl)ccc12 | -9.3 | 14.9 | -25.4 | -10.3 | 18.3 | 11.0
O=C(O)CSC(=S)N1CC2CC(C1)c1cccc(=O)n1C2 (stereo not given) | 4.7 | -0.9 | 9.3 | 8.0 | 8.7 | 1.3
COc1cc(C2c3cc4c(cc3CC3COC(=O)C32)OCO4)cc(OC)c1OC (stereo not given) | -0.7 | · | 12.4 | 7.6 | 8.2 | 10.7
COC(=O)C1=C(c2ccc(Cl)c(C(F)(F)F)c2)C[C@@H]2CC[C@H]1N2C(=O)NCCCOC(C)C | -11.7 | · | -9.6 | -13.4 | 19.1 | 2.1
O=C(NCCN1CCC2(CC1)C(=O)NCN2c1cccc(F)c1)c1ccc2ccccc2c1 | · | · | · | · | 15.4 | 11.8
Cc1cc(C=C2C(=O)N(C)C(=S)N(C)C2=O)c(C)n1C1CCCCC1 | -2.7 | -2.7 | 4.0 | -2.5 | 41.2* | -1.2
Brc1ccc(-[n+]2c(-c3ccccc3)cc(-c3ccccc3)cc2-c2ccccc2)cc1 | 3.4 | · | -1.6 | 2.2 | -103.6 | 56.2*
N#CC(C#N)=NNc1ccc(S(N)(=O)=O)cc1 | -4.4 | -6.8 | 4.9 | 2.8 | 43.5* | 15.6
O=c1[nH]c(Cl)ccc1CN1CCOCC1 | 1.0 | · | -16.5 | 0.2 | 1.0 | 4.0
CCCCCCCCCOc1ccc2[nH]cc(CCN)c2c1 | · | 61.0* | · | · | · | ·
CC(C)[C@@]1(NC(=O)[C@@H]2C=C3c4cccc5[nH]cc(c45)C[C@H]3N(C)C2)O[C@@]2(O)[C@@H]3CCCN3C(=O)[C@H](Cc3ccccc3)N2C1=O | · | 15.4 | · | · | · | ·
COCCOC(=O)c1c(N)n(Cc2ccco2)c2nc3ccccc3nc12 | -3.9 | · | 15.0 | 13.0 | -470.4 | 0.0
CC(C)[C@H]1C(=O)O[C@@H]2CCN3CC=C(COC(=O)[C@](C)(O)[C@]1(C)O)[C@H]23 | 0.2 | · | -0.7 | 0.3 | 14.6 | -17.8
C=CCN1CC[C@]23c4c5ccc(O)c4OC2C(O)CC[C@@]3(O)[C@H]1C5 (stereo not given in full) | 6.6 | · | -13.1 | 5.8 | -23.3 | -11.6
COCCCNC(=O)c1c(NC(=O)c2ccco2)n(Cc2ccccc2)c2nc3ccccc3nc12 | 2.6 | 6.9 | 34.3 | 21.5 | -416.2 | -8.3
COC(=O)C1=C(C(=O)OC)SC2(S1)C(C(=O)OC)=C(C(=O)OC)Sc1c2ssc1=O | · | · | · | · | 42.8* | 51.2*
Cc1nc2cc(C(F)(F)F)ccc2n1C1CCN(Cc2nnnn2Cc2ccc3c(c2)OCO3)CC1 | -6.0 | 16.8 | 0.0 | -12.7 | 23.7 | 57.9*
C[C@]12CC[C@@H]3c4ccc(O)c(O)c4CC[C@H]3[C@@H]1CC[C@@H]2O | 12.9 | 11.2 | -2.3 | 3.8 | 45.1* | 11.5
C=C(C)[C@@H]1[C@H]2OC(=O)[C@H]1[C@]1(O)C[C@H]3O[C@]34C(=O)O[C@H]2[C@]14C | · | · | · | · | 4.1 | 5.4
CN1/C(=C\C=C\C2=[N+](C)c3ccc4ccccc4c3C2(C)C)C(C)(C)c2ccccc21 | 35.5 | 65.8* | 58.9* | 24.4 | · | ·
C=C1C(=O)OC2CC(C)C3C=CC(=O)C3(C)C(O)C12 (stereo not given) | · | · | · | · | 1.5 | 85.6*
COc1ccc(CN2CCN(Cc3ccccc3F)CC2)cc1 | 2.7 | · | -21.5 | 1.3 | 18.2 | -5.9
N#CC[N+]1(CCCNP2(=O)C=C(c3ccccc3)OC(c3ccccc3)=C2)CCOCC1 | -4.6 | 0.4 | -18.5 | 6.9 | 11.8 | -7.4

From PubChem BioAssay
